# Assay results taken from PubChem BioAssay (NCATS).
# Records with an inconclusive call do not appear. Where a call stands in place of a potency, no number is given. Values without a mark were called inactive. The source made the active and inactive calls. The call rests on the fitted dose curve; in most records, active means well fitted inhibition curve with a large enough effect; inconclusive means small, poorly fitted or top-dose-only effect; inactive means no such curve, though single readings can be large or run the other way. Where a SMILES comes first, the peptide text is derived from it.
# Tests used:
# [1] = test system: Zika virus NS2B-NS3 protease (unlinked complex); experiment: Primary screen GU Rhodamine qHTS for Zika virus inhibitors: Unlinked NS2B-NS3 protease assay (AID 1347159); further: nearly all actives have a fitted effect of over 60% in size
# Summary of the method: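 Unlinked NS2B/NS3, 25 nM; Rhod110 peptide, 1.5 microM; compounds, up to 114 microM. Reaction run 15 min at RT in 10 mM Tris-HCl pH 8.0, 0.01% Tween 20; kinetic fluorescence change fitted with a 4-parameter Hill model.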
# [2] = test system: Zika virus NS2B-NS3 protease (linked construct); experiment: Primary screen NINDS Rhodamine qHTS for Zika virus inhibitors (AID 1347160); further: nearly all actives have a fitted effect of over 55% in size
# Summary of the method: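 Single-chain NS2B-NS3 protease, 25 nM, pH 8.0; compounds preincubated 15 min. Activity: Rhodamine110 release from 1.5 microM substrate over 15 min, room temperature, data fitted to 4-parameter Hill.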
# Potency means the concentration at half of the fitted maximal effect.
Compound,Potency [1],Potency [2],"activity change, negative = inhibition [1]"
Fc1ccccc1-c1nc2ccn(Cc3ccc(-c4ccc(C(F)(F)F)cc4C(F)(F)F)nn3)cc-2n1,inactive,inactive,
COc1ccc(CC(=O)NCc2ccccc2-c2ccccc2C(=O)NCCc2cccnc2)cc1,inactive,inactive,
COc1cccc(Cn2ncc3c4sc(S(C)=O)cc4n(C)c3c2=O)c1 (configuration not stated),inactive,inactive,
CC(O)C1CCC2C3CCC4CC(OC5OC(C(=O)O)C(O)C(O)C5O)CCC4(C)C3CCC12C (configuration not stated),inactive,inactive,
Oc1ccc2c(-c3c(-c4ccccn4)nn4c3CCC4)ccnc2c1,inactive,inactive,
CC1(C)CC[C@]2(C(=O)O[C@@H]3O[C@H](CO)[C@@H](O)[C@H](O)[C@H]3O)CC[C@]3(C)C(=CCC4[C@@]5(C)CC[C@H](OC6OC(C(=O)O)C(OC7OC(CO)C(O)C(O)C7O)C(O)C6O)C(C)(C)C5CC[C@]43C)C2C1 (some centres not stated),inactive,inactive,
CC(CCc1ccc(O)cc1)O[C@@H]1O[C@H](CO[C@@H]2OC(CO)[C@H](O)[C@H]2O)[C@@H](O)[C@H](O)[C@H]1O (some centres not stated),inactive,inactive,
CC1=CC(=O)CC(C)(C)C1CCC(C)O[C@@H]1O[C@H](CO)[C@@H](O)[C@H](O)[C@H]1O (some centres not stated),inactive,inactive,
COc1c2cc(c(O)c1OC)CCCCC(O)CCc1ccc(O)c-2c1 (configuration not stated),inactive,inactive,
C/C=C/C(=O)OC1/C=C/C(O)C(OC(C)=O)CCC(=O)OC1C (configuration not stated),inactive,inactive,
O=C(Nc1ccc(N2CCC(C(=O)N3CCOCC3)CC2)cc1)c1cnc(Oc2ccccc2)nc1,inactive,inactive,
C/C=C1/[C@H](O[C@@H]2O[C@H](CO)[C@@H](O)[C@H](O)[C@H]2O)OC=C(C(=O)OC)[C@H]1CC(=O)OCCc1ccc(O)c(O)c1,inactive,inactive,
Cc1cn2cc(CC(=O)N3CCC4(CC3)CN(Cc3ccc(-n5nccn5)cc3Cl)C4)nc2s1,inactive,inactive,
C=C1C(=O)O[C@@H]2C[C@]3(C)[C@@H](CCC(C)=O)[C@@H]3C[C@H]12,inactive,inactive,
C[C@H]1[C@H](C)CC[C@]2(C(=O)OC3OC(CO)C(O)C(O)C3O)CC[C@]3(C(=O)O)C(=CCC4[C@@]5(C)CC[C@H](O[C@@H]6O[C@@H](C)[C@H](OC7OC(CO)C(O)C(O)C7O)[C@@H](O)[C@H]6O)C(C)(C)C5CC[C@]43C)[C@H]12 (some centres not stated),inactive,inactive,
Cc1oc(S(=O)(=O)N2CCCCC2)cc1NC(=O)Nc1ccccc1,inactive,inactive,
OC[C@H]1O[C@@H](O[C@H]2[C@H](O)[C@@H](CO)O[C@@H](OCc3ccccc3)[C@@H]2O[C@@H]2OC[C@](O)(CO)[C@H]2O)[C@H](O)[C@@H](O)[C@@H]1O,inactive,inactive,
C/C=C(\C)C(=O)OC[C@H]1O[C@@H](O[C@H]2[C@@H](O[C@H]3O[C@H](COC(=O)/C(C)=C/C)[C@@H](O)[C@H](O)[C@H]3O[C@@H]3O[C@H](CO)[C@@H](O)[C@H](OC(=O)/C(C)=C/C)[C@H]3O)O[C@H](COC(=O)/C(C)=C/C)[C@@H](O)[C@@H]2O)[C@H](O)[C@@H](O)[C@@H]1O,inactive,inactive,
c1ccc2c(Nc3nnc(-c4ccncc4)s3)cccc2c1,inactive,inactive,

Compound,Potency [1],Potency [2],"activity change, negative = inhibition [1]"
COc1cccc(C(=O)NCCNc2nc3cc(C)cc(C)c3cc2C#N)c1,inactive,inactive,
C[C@@H]1O[C@@H](O[C@H]2[C@H](O)[C@@H](O[C@@H]3O[C@H](CO)[C@H](O)[C@H](O)[C@H]3O)[C@H](O[C@H]3CC[C@@]4(C)C(CC[C@]5(C)C4CC=C4[C@@H]6CC(C)(C)CC[C@]6(C(=O)O[C@@H]6O[C@H](CO)[C@@H](O)[C@H](O)[C@H]6O)CC[C@]45C)C3(C)C)O[C@@H]2C(=O)O)[C@H](O)[C@H](O)[C@H]1O (some centres not stated),inactive,inactive,
O=C(OC[C@H]1O[C@H](O[C@H]2CO[C@H](CO)[C@@H](O)[C@@H]2O)[C@H](O)[C@@H](O)[C@H]1O)c1ccccc1,inactive,inactive,
C=C[C@H]1[C@H](O[C@@H]2O[C@H](CO)[C@@H](O)[C@H](OC(=O)/C=C/c3ccc(O)c(OC)c3)[C@H]2O)OC=C2C(=O)OCC[C@]21O,inactive,inactive,
CC1CCC2(C(=O)O)CCC3(C)C(=CCC4C5(C)C[C@@H](O)[C@@H](O)C(C)(CO)C5CCC43C)C2C1(C)O (some centres not stated),inactive,inactive,
C[C@@H]1O[C@@H](O[C@@H]2\C=C/C=C\C=C/C=C\C[C@H](C)OC(=O)/C=C\[C@H]3O[C@@H]3C[C@H](O)C[C@]3(O)C[C@@H](O)[C@@H](C(=O)O)[C@H](C2)O3)[C@H](O)[C@H](N)[C@@H]1O,inactive,inactive,
CC(=O)NC1CC(=O)C23C(=O)NC(Cc4c[nH]c5ccccc45)C2C(C)=C(C)C(O)C3/C=C/CC(C)/C=C(/C)C(O)C1O (configuration not stated),inactive,inactive,
CC1OC(OC2CCC3(C)C(CCC4(C)C3C=CC35OCC6(CCC(C)(C)CC63)CCC45C)C2(C)CO)C(OC2OC(CO)C(O)C(O)C2O)C(O)C1OC1OC(CO)C(O)C(O)C1O (configuration not stated),inactive,inactive,
C=C(C)[C@@H]1CC[C@]2(C(=O)O)CC[C@]3(C)C(CCC4[C@]5(C)C(CC[C@]43C)C(C)(C)[C@@H](O)[C@@H]5C(=O)O)C12 (some centres not stated),inactive,inactive,
CC(C)=CCC[C@](C)(O[C@@H]1O[C@H](CO)[C@@H](O)[C@H](O)[C@H]1O)[C@H]1CC[C@]2(C)[C@@H]1[C@H](O)CC1[C@@]3(C)CC[C@H](O)C(C)(C)C3[C@@H](O[C@@H]3O[C@H](CO)[C@@H](O)[C@H](O)[C@H]3O[C@@H]3O[C@@H](C)[C@H](O)[C@@H](O)[C@H]3O)C[C@]12C (some centres not stated),inactive,inactive,
C=C1CC[C@@H]2[C@@](C)(CO[C@@H]3O[C@H](CO)[C@@H](O)[C@H](O)[C@H]3O)[C@H](O)CC[C@@]2(C)[C@@H]1CC/C(C)=C/CO[C@@H]1O[C@H](CO)[C@@H](O)[C@H](O)[C@H]1O,inactive,inactive,
C=CC(C)(C)C12Nc3c(ccc4c3OC(C)(C)C=C4)C1(O)CC1C(=O)N3CCCC3C(=O)N12 (configuration not stated),inactive,inactive,
N#CC1C(=O)N=C(c2cc(Cl)ccc2O)C=C1c1cc(OCc2ccccc2)cc(OCc2ccccc2)c1 (configuration not stated),inactive,inactive,
O=C(O)c1ccncc1Nc1nn(CCN2CCC(F)(F)CC2)c2ccc(F)cc12,inactive,inactive,
C=C[C@@]1(C)CCC2=C([C@H]1OC(C)=O)[C@H](OC(C)=O)CC1[C@](C)(C(=O)OC)CC[C@H](OC(C)=O)[C@]21C (some centres not stated),inactive,inactive,
CC(=O)/C=C/[C@H]1[C@](C)(O)[C@@H](O)[C@H](O)C2C(C)(C)CCC[C@@]21C (some centres not stated),inactive,inactive,
CC1=CCC(O)C2(C)CCC3C(C)C(=O)OC3C12 (configuration not stated),inactive,inactive,
COc1cc(Nc2nc3c(s2)CCCC3c2ccccc2)ccc1-n1cnc(C)c1 (configuration not stated),,inactive,-0.986% [at 19.1 µM]
COC(=O)C1=COC(O[C@@H]2O[C@H](CO)[C@@H](O)[C@H](O)[C@H]2O)C2C(C)C(=O)CC12 (some centres not stated),inactive,inactive,

Compound,Potency [1],Potency [2],"activity change, negative = inhibition [1]"
CC1(C)CC[C@]2(C(=O)O)CC[C@]3(C)C(=CCC4[C@@]5(C)C(=O)C[C@H](O)[C@@](C)(CO)C5CC[C@]43C)[C@@H]2C1 (some centres not stated),inactive,inactive,
COc1cnc(-n2cnc(C)n2)c2[nH]cc(C(=O)C(=O)N3CCN(C(=O)c4ccccc4)CC3)c12,inactive,inactive,
CC(C)(O)C(O)C(=O)OCc1ccc(O[C@@H]2O[C@H](CO)[C@@H](O)[C@H](O)[C@H]2O)cc1 (some centres not stated),inactive,inactive,
COc1cccc(CN(C(=O)CC(C)(C)C)C2CC(C(=O)N3CCNCC3)N(Cc3ccc4c(c3)OCO4)C2)c1 (configuration not stated),inactive,inactive,
COC(=O)C(CC1(O)c2ccccc2N2C(=O)C(CC(C)C)NC21)n1cnc2ccccc2c1=O (configuration not stated),inactive,inactive,
C/C=C1/C[N+](C)([O-])C2Cc3c([nH]c4ccccc34)C(=O)CC1C2C(=O)OC (configuration not stated),inactive,inactive,
CC(C)C1NC(=O)CNC(=O)C2CCCN2C(=O)C(Cc2c[nH]c3ccccc23)NC(=O)CNC(=O)C(Cc2ccc(O)cc2)NC(=O)CNC1=O (configuration not stated) (cyclo(GVGYGWP); configuration not given here),inactive,inactive,
CSCC1OC(n2cnc3c(=O)[nH]cnc32)C(O)C1O (configuration not stated),inactive,inactive,
H-DPPDPDRFYGMM-NH2,inactive,inactive,
CC(NC(=O)c1ccccc1N)C(=O)O (configuration not stated),inactive,inactive,
O=C(O)CCc1cc2ccoc2cc1O[C@@H]1O[C@H](CO)[C@@H](O)[C@H](O)[C@H]1O,inactive,inactive,
O=C(O)c1cccc(C(=O)CCC2OC(n3cnc4c(=O)[nH]cnc43)C(O)C2O)c1 (configuration not stated),inactive,inactive,
Cc1nnc(-c2sc(NC(=O)[C@H](C(C)C)n3c(=O)[nH]c4ccccc4c3=O)nc2C)o1,inactive,inactive,
COC(=O)C1=CO[C@@H](O[C@@H]2O[C@H](CO)[C@@H](O)[C@H](O)[C@H]2O)[C@@H]2[C@@H](C)[C@@H](O)C(O)[C@H]12 (some centres not stated),inactive,inactive,
C[C@H]1/C=C/C=C/C=C/C=C/C=C/[C@@H](O)[C@H](C(=O)O)[C@H](O)C[C@H](O)CCC[C@H](O)C[C@H](O)C[C@H](O)[C@@H](C)C(=O)O[C@@H]1C,inactive,inactive,
CC1=C2C(=O)C=C(CO[C@@H]3O[C@H](CO)[C@@H](O)[C@H](O)[C@H]3O)[C@@H]2[C@H]2OC(=O)[C@H](C)[C@@H]2CC1,inactive,inactive,
CC(=O)OCC(Cc1ccccc1)NC(=O)C(Cc1ccccc1)NC(=O)c1ccccc1 (configuration not stated),inactive,inactive,
O=C(O)CC1CCC(c2ccc(NC(=O)c3nnc(Nc4ccc(F)c(F)c4)o3)cc2)CC1 (configuration not stated),14.1 µM (active),14.1 µM (active),
